High-throughput results from PubChem BioAssay.
The list is not random: actives were taken first. Their share in the collection is about 0.43%.
aGlu spleen mod – qHTS Assay for Inhibitors and Activators of Human alpha-Glucosidase From Spleen Homogenate; human spleen homogenate, 4-MU-alpha-glucoside fluorescence; Potency, µM (top dose mostly 79.9 µM), actives largely listed as inhibitors; 240,000 compounds, 0.006% hits
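AC50 values come from Hill-equation fits of concentration-response data, normalized to no-enzyme and full-activity controls. Enzyme source: 1 ug human spleen homogenate; 1 mM fluorogenic 4-MU glucoside, pH 5.0 citrate buffer, 37 C, 40 min.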
GAA glycogen – qHTS Assay for Inhibitors and Activators of Human alpha-Glucosidase Cleavage of Glycogen. recombinant GAA, glycogen substrate, Amplex Red glucose oxidase fluorescence. 300,000 compounds, 0.38% hits. AID 2100, 2009. Potency, µM (top dose mostly 76.4 µM), hits mostly inhibitors. Lysosomal alpha-glucosidase (Homo sapiens), P10253;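 also: the screen sought inhibitors and activators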
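Natural-substrate format: glycogen cleavage by 4 nM human enzyme, glucose read by Amplex Red coupling (Ex 573, Em 610 nm). Normalized to enzyme and no-enzyme controls.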
GLA spleen mod – qHTS Assay for Inhibitors and Activators of Human alpha-Galactosidase From Spleen Homogenate. AID 2107, 2009. Alpha-galactosidase A (Homo sapiens), P06280. 240,000 compounds, 0.008% hits. human spleen homogenate, 4MU-alpha-Gal fluorescence, 40 min. Potency, µM (series often up to 80 µM), actives largely listed as inhibitors
Target sequence (P06280 32-429 limits assumed): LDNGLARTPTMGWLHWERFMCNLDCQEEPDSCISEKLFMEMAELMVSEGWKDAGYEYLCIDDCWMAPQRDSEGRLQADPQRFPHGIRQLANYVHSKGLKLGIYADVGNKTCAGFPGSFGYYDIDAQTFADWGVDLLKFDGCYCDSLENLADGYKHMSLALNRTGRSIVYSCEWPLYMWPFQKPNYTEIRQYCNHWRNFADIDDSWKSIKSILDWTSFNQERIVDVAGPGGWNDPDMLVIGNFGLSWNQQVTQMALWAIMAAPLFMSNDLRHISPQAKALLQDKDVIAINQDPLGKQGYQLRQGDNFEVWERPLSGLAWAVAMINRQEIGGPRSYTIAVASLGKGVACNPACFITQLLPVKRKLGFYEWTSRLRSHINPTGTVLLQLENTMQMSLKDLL
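Human spleen homogenate (1 ug) as enzyme source, 4-methylumbelliferyl-alpha-D-galactopyranoside 1 mM final, citrate/phosphate pH 5.0 with 0.01% Tween-20. Compounds 40 min at 37C, NaOH/glycine stop; fluorescence Ex 365/Em 440, Hill-fit AC50.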
GAA inh – qHTS Assay for Inhibitors of Human alpha-Glucosidase as a Potential Chaperone Treatment of Pompe Disease; purified human GAA, 4-MU-alpha-glucoside fluorescence; Potency, µM (doses to about 76.9 µM), most hits filed as inhibitors; 200,000 compounds, 0.005% hits; AID 1466, 2008
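Enzyme (4 nM final) mixed with compound (up to 77 uM), then 4-MU-alpha-D-pyranoside (400 uM final) added; 20 min at room temperature, pH 5.0. Reaction stopped at pH 10, fluorescence read, AC50 derived by Hill fit.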
GLA inh pH 4.5 – qHTS Assay for Inhibitors of Human alpha-Galactosidase at pH 4.5. Alpha-galactosidase A (Homo sapiens), P06280. purified enzyme, 4-MU-alpha-Gal fluorescence, pH 4.5. activity change, negative = inhibition, % at 105 µM. 230,000 tested, under 10 active. AID 1467, 2008
N370S GC mod – qHTS Assay for Inhibitors and Activators of N370S glucocerebrosidase as a Potential Chaperone Treatment of Gaucher Disease; Lysosomal acid glucosylceramidase (Homo sapiens), P04062; N370S GC spleen homogenate, 4MU-glucoside fluorescence; Potency, µM (titrated, usually from 59.4 µM), hits mostly inhibitors; 330,000 compounds, 0.092% hits; AID 2101, 2009
Numbers stand for hits; . = inactive; ? = inconclusive; / = no result shown; ! = not confirmed by another sample; [ ] = another dose, or the depositor's remark. Calls follow the shape of the dose curve; as a rule, active = well fitted curve in the direction sought with a large enough effect; inconclusive = small, poorly fitted or top-dose-only effect, or another doubt; inactive = no such curve, though single readings can be large; an effect the other way counts as inactive or inconclusive.

SMILES	aGlu spleen mod	GAA glycogen	GLA spleen mod	GAA inh	GLA inh pH 4.5	N370S GC mod
O=C(N/N=C1/C[C@@H](O)[C@@H](O)[C@@H]2[C@@H]3C(=O)N(C[C@@H]4CCCO4)C(=O)[C@H]3CC[C@H]12)OCc1ccccc1	.[17.4 µM]	/	.[17.5 µM]	/	/	.[12.8 µM]
COc1ccc(NC(=O)c2cccnc2)cc1	/	.	/	/	/	.
COc1cc(C(=O)OCCC(C)C)cc(OC)c1O	.	11µM	.	.	.	.
C[C@H](c1ccccc1)N1C(=O)[C@H]2[C@@H]3[C@H](O)[C@H](O)CC(=O)[C@H]3CC[C@H]2C1=O	.[17.4 µM]	/	.[17.5 µM]	/	/	.[12.8 µM]
Cc1cccc(-c2ccc(C=Nc3c(C)n(C)n(-c4ccccc4)c3=O)o2)c1	.	4µM	.	.	.	.
CCc1ccc(NC(=O)N(CCN2CCOCC2)Cc2ccc3c(c2)CCCN3CC)cc1	.	11µM	.	.	.	.
CC(=O)c1ccc(N2CCN(S(=O)(=O)c3ccc4c(c3)CC(=O)N4)CC2)cc1	/	0.519µM	/	/	/	.
CC(=O)Oc1ccc2c(=O)c(Oc3ccccc3)c(C)oc2c1OC(C)=O	.	3.5µM	.	.	.	.
CN(C)/N=C/c1c(O)ccc2ccccc12	.	14µM	.	.	.	.
COc1ccc(NC(=S)NNc2ccc([N+](=O)[O-])cc2S(=O)(=O)Nc2ccc(C)cc2C)cc1	.	?	.	?	.	22.4µM
OC(COC(c1ccc(Cl)cc1)c1ccc(Cl)cc1)CN1CCc2ccccc2C1 (centres undefined)	.	.	.	.	.	7.9µM
COc1ccc(OC2C=CC(C#Cc3ccc(C(C)(C)C)cc3)OC2CO)cc1 (centres undefined)	.[17.4 µM]	/	.[17.5 µM]	/	/	.[12.8 µM]
COc1ccc(S(=O)(=O)N2CCC(C(=O)Nc3ccc(Oc4ccccc4)cc3)CC2)cc1OC	/	11.2µM	/	/	/	/
NC(N)=N/N=C/c1ccc(OCc2ccccc2)c(OCc2ccccc2)c1	/	.	/	/	/	11µM
Oc1ccc(NC(=S)Nc2ccc(O)cc2)cc1	.	3.1µM	.	.	.	?
CO[C@H]1COC(=O)C/C=C\[C@H](C)[C@@H](OC)COC(=O)C/C=C\[C@@H]1C	.[17.4 µM]	/	.[17.5 µM]	/	/	.[12.8 µM]
CCOc1ccc(NC(=O)Cn2cc(C(=O)c3ccc(F)cc3)c(=O)c3cc4c(cc32)OCO4)cc1	/	.	/	/	/	/
c1cncc(-c2nc3ccccn3c2Nc2ccc3c(c2)OCCO3)c1	.	.	.	.	.	.
C[C@@]12CCC[C@H]1C1CC[C@H]3C[C@H](O)CC[C@]3(C)C1CC2 (some centres undefined)	.	/	.	/	/	.
Cc1ccc(-n2nc(CO)c(C(=O)NCc3cccnc3)n2)cc1	/	.	/	/	/	/
COC(=O)[C@H](C)NC(=O)C/C=C\[C@@H](C)CO	.[17.4 µM]	/	.[17.5 µM]	/	/	.[12.8 µM]
Cn1ncc(N)c1C(=O)Nc1cccc(C(F)(F)F)c1	.	.	.	.	.	.
CCN1CCCc2cc(CN(CCN3CCOCC3)C(=O)Nc3ccc(C)c(C)c3)ccc21	.	11µM	.	.	.	.
COC(=O)C/C=C\[C@@H](C)[C@@H](/C=N\O[C@@H](C)c1cn([C@H]2COC[C@H]2O)nn1)NS(=O)(=O)c1ccc(C)cc1	.[17.4 µM]	/	.[17.5 µM]	/	/	.[12.8 µM]
O=C(/C=C/c1ccc(/C=C/C(=O)Nc2ccc(C3=NCCN3)cc2)cc1)Nc1ccc(C2=NCCN2)cc1	.	/	.	/	/	.
SMILES	aGlu spleen mod	GAA glycogen	GLA spleen mod	GAA inh	GLA inh pH 4.5	N370S GC mod
CCOC(=O)CSc1nnc(-c2cc(OC)c(OC)c(OC)c2)o1	.	.	.	.	.	.
Cc1cccc(C)c1NC(=O)CSCC(=O)c1ccc(O)c(O)c1	.	11.1µM	.	.	.	.
Cc1ccc(/C=N/c2sc3c(c2C#N)CCC3)o1	.	22µM	.	.	.	.
C#CCOCCOCCOCCNc1nc(N2CCOCC2)nc(N2CCN(C(=O)CCCCCCCCCCNC(=O)[C@@H]([C@H](C)CC)n3cc(CCCCCN)nn3)CC2)n1	/	/	/	/	/	.
c1ccc2c(c1)SCc1c-2[nH]c2ccccc12	.	/	.	/	/	.
COc1ccc(N(CC(=O)Nc2cc(C)ccc2C)S(=O)(=O)c2c(C)[nH]c(=O)[nH]c2=O)cc1	/	.	/	/	/	?
Nc1[nH]ncc1C(=O)Nc1cccc(C(F)(F)F)c1	.	11µM	.	?	.	.
CC(=O)N1CCc2nc3sc(C(=O)c4ccc(F)cc4)c(N)c3c(C(F)(F)F)c2C1	/	.	/	/	/	/
Oc1ccc2[nH]ccc2c1	.	14µM	.	.	.	.
COc1ccccc1CNc1nc(-c2ccc3c(c2)OCO3)nc2ccccc12	.	/	.	/	/	16µM
Cc1ccc(-c2nc3ccccn3c2Nc2ccc3c(c2)OCCO3)o1	/	4.5µM	/	/	/	/
O=C1Cc2cc(S(=O)(=O)N3CCN(c4ccccc4)CC3)ccc2N1	/	2.6µM	/	/	/	.
CC(C)(C)N1C(=O)[C@H]2[C@H]3[C@H](O)[C@H](O)C/C(=N/NC(=O)OCc4ccccc4)[C@H]3CC[C@@H]2C1=O	.[17.4 µM]	/	.[17.5 µM]	/	/	.[12.8 µM]
O=C(O)/C=C\c1ccc(O)c(O)c1	.	/	.	/	.	.
N#Cc1cccc(-c2nc3cnc(N4CCOCC4)nc3n(C3CC3)c2=O)c1	.	/	?	/	/	.
O=C(NCc1ccccc1Cl)c1ccc(CS(=O)(=O)c2ccc(Br)cc2)o1	/	45µM	/	/	/	/
CCC(=O)[C@]12O[C@@]3(C4C(=O)OCCC41)N(Cc1ccccc1)C(C)=C(C(=O)OC)C(c1ccccc1)N3C2=O (some centres undefined)	.[17.4 µM]	/	.[17.5 µM]	/	/	.[12.8 µM]
O=C(/C=C/c1ccc(O)cc1)c1ccc(O)cc1O	.	.	.	.	.	1.8µM!
O=C(N/N=C/C1CC=CCC1)c1cc(Br)ccc1O (centres undefined)	.	?	.	.	.	.
COc1cccc(-c2nc(NCc3ccccc3)c3ccccc3n2)c1	.	/	.	/	/	.
CC1(C(=O)O)Sc2[nH]c(=O)sc2C2c3ccccc3OC(=O)C21 (centres undefined)	.	25µM	.	.	.	.
CO[C@H]1COC(=O)[C@H](C)NC(=O)[C@@H](C)COC(=O)[C@H]2CCCN2C(=O)C/C=C\[C@H]1C	.[17.4 µM]	/	.[17.5 µM]	/	/	.[12.8 µM]
